# Experimental data: PubChem BioAssay AID588342 (National Center for Advancing Translational Sciences (NCATS), 2011)
# The whole screen tested about 360,000 compounds, of which about 25,000 (6.9%) were called active. Not shown: some 9% with an inconclusive outcome. For the sample, actives were picked, then their nearest neighbours and some compounds at random. A number with no mark means an inactive call. Calls follow the shape of the dose curve; as a rule, active = well fitted inhibition curve with a large enough effect; inconclusive = small, poorly fitted or top-dose-only effect; inactive = flat fitted curve, though single readings scatter.
# Target: Luciferin 4-monooxygenase (Photinus pyralis) (UniProt P08659)
# Sequence (P08659 whole entry, looked up): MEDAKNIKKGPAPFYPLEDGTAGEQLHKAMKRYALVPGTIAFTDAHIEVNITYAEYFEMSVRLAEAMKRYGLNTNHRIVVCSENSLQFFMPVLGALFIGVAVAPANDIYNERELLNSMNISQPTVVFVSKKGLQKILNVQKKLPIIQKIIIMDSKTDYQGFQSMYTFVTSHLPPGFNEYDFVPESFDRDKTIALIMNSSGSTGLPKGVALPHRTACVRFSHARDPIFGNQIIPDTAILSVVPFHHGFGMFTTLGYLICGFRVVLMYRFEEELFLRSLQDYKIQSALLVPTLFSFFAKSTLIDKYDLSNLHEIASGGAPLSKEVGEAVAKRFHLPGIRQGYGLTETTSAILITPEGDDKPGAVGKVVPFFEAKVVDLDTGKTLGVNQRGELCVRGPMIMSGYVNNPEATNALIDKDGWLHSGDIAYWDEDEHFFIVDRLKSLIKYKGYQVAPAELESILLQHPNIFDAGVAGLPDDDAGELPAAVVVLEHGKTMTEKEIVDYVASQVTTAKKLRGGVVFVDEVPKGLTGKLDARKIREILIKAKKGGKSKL
# Assay: qHTS profiling assay for firefly luciferase inhibitor/activator using purifed enzyme and Km concentrations of substrates (counterscreen for miR-21 project); also: nearly all actives have a fitted effect of over 55% in size;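 as to activity change, negative = inhibition: plate controls were vehicle for no effect and reference inhibitor for full effect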
# Settings: purified FLuc, luminescence inhibition; series mostly up to 57.5 µM; activity change, negative = inhibition: at the top concentration
# Text: MLPCN Grant: 1 R21 NS059478-01 (miR-21 grant) Assay Provider: NCGC NCGC Assay Overview: Firefly (Photinus pyralis) luciferase is one of the most commonly used transcriptional reporters for a number of reasons. It is considered one of the more dynamically responsive reporters -that is, responsive to changes in reporter transcription - as it requires no post-translational modifications and is enzymatically active directly after protein synthesis (Wood, 1998). Additionally, the half-life of the luciferase protein is short relative to other reporter-gene products (Wood, 1995). Whereas reporters with long half-lives potentially allow for increased signal due to accumulation of reporter-gene product, once accumulated in the cell, dynamic changes in reporter-gene expression may be difficult to detect(Fan and Wood, 2007; Almond et al., 2004). It has been shown that wild-type P. pyralis luciferase has a half-life of approximately […] hours in mammalian cells (Thompson et al., 1991). Firefly luciferase reporter-gene assays are also generally considered one of the most sensitive assay types (Wood, 1995; Wood, 1998). Although light produced in a bioluminescence reaction is of lower intensity than that produced during fluorescence emission, this is offset by little to no background light inherent to luminescent assays. Thus the luciferase reporter can be expressed at much lower levels than fluorescent proteins while still providing robust signal. # However, it was initially observed, in 1991, by Thompson et al., that compounds that resemble the substrates of firefly luciferase (FLuc) can act as competitive inhibitors of the enzyme, and that these compounds, upon interaction with luciferase in the cell, can actually stabilize the protein and increase its half-life. Accumulated intracellular FLuc protein can be measured as an increase in luminescence signal, upon addition of detection reagents (which contain high concentrations of FLuc substrates) commonly used in high-throughput screening. In cell-based reporter gene assays that use FLuc as the reporter gene to quantitate the potential influence of a given compound against the target biology, this apparent increase in luminescence can mistakenly be interpreted as identification of a compound that is active against the target of interest. This is the case for the miR-21 FLuc reporter gene assay used to identify inhibitors of the miR-21 pathway (PubChem AID 2289) - compounds of interest will inhibit miR-21 biogenesis/expression or activity, and are identified by causing an increase in luminescence, due to increased FLuc translation. However, FLuc inhibitory compounds that stabilize the FLuc protein will give an identical read-out, making it difficult to distinguish compounds that are active against the target from those active against FLuc. Previous profiling work to determine the prevalence of compounds that affect FLuc enzymatic activity (PubChem AID 411) identified that ~3% of the MLSMR library (then at ~72K) inhibited FLuc. […] Since the MLSMR had grown to ~350K compounds, and since it was expected that a significant percentage of compounds found active in the miR-21 FLuc assay would be FLuc inhibitors, the library was screened for activity against FLuc using a biochemical assay of purified FLuc and KM concentrations of FLuc substrates (D-luciferin and ATP).
# NCGC Assay Protocol Summary: Reagents: 50mM Tris acetate, pH 7.5; 10mM Mg acetate; 10uM D-luciferin (Sigma #L9504); 10uM ATP; 0.01% Tween-20; 0.05% BSA; 10nM P. pyralis luciferase (Sigma #L9506) Control compounds used were two known firefly luciferase inhibitors (compounds (2) and (5) in Auld et al., 2010), and DMSO. […]
SMILES,"activity change, negative = inhibition",Potency
Cn1cccc1/C=N/NC(=O)CNc1cccc2ccccc12,-17%,–
O=C(CSc1ccc(-c2ccc(Br)cc2)nn1)NCC1CCCO1 (stereo not drawn),–,15.1 µM (active)
O=C(O)c1cccc(NC(=O)c2cc(-c3cccc(Cl)c3)nc3ccccc23)c1,–,16.9 µM (active)
Cc1ccccc1CNC(=O)C(=O)NCC(c1cccs1)S(=O)(=O)c1cccs1 (stereo not drawn),-9.18%,–
CC(=O)c1ccc(NC(=O)Cn2c(=O)oc3ccccc32)cc1,-1.43%,–
Cc1ccc(-c2nn(-c3ccccc3)cc2C(=O)NCCCN2CCCC2=O)cc1,–,21.3 µM (active)
CC(=O)c1ccc(-c2nnc(CCC(=O)N(C)Cc3cnc4ccccn34)o2)s1,-0.52%,–
O=C(OCC(=O)N1CCN(C(=O)c2ccco2)CC1)c1ccc(Cl)c(Cl)c1,3.62%,–
CC1(C)O[C@@H]2[C@H](O1)[C@@H](COS(=O)(=O)O)O[C@H]2n1cnc2c(=O)[nH]cnc21,-0.661%,–
COc1ccc(C(=O)NCc2nnc(SCCOc3ccccc3)n2C)cc1,0.822%,–
O=C(CN1CCN(c2ccccn2)CC1)N1CCc2ccccc21,5.78%,–
Cc1cccc(NC(=O)c2ccc3nc(C(C)C)oc3c2)c1C,4.06%,–
COc1cc(OC)cc(C(=O)NCC(=O)N2CCCCCCC2)c1,1.74%,–
CCCc1cc(C(=O)Nc2ccc(Cl)cn2)cs1,–,0.478 µM (active)
CC1CCCN(Cc2c(O)ccc3c(=O)c(Oc4ccc(C(C)(C)C)cc4)c(C(F)(F)F)oc23)C1 (stereo not drawn),-0.574%,–
CC(=O)c1ccc(NC(=O)CSc2nc(-c3ccccc3F)nc3c2c(=O)n(C)c(=O)n3C)cc1,4.57%,–
CCCOc1ccc(N/C=C/C(=O)C(C)(C)C)cc1,–,10.7 µM (active)
O=C(c1ccc(F)cc1)N1CCC(n2nnc3ccccc32)CC1,–,2.69 µM (active)
Cc1ccc(CCNC(=O)c2nnc(Cc3cccc(F)c3)o2)cc1,-1.77%,–
Cc1ccc2nc(N3CCN(C(=O)c4ccco4)CC3)sc2c1,–,10.7 µM (active)
COc1ccc(-c2cn3ccc(C)cc3n2)cc1,–,0.19 µM (active)
CC(C)Cc1nnc(NC(=O)CCNC(=O)c2ccccc2Cl)s1,-0.694%,–
COc1cccc(C(=O)c2cc3ccc(O)cc3oc2=O)c1,–,12 µM (active)
CC(=O)NC(CC(=O)Nc1nc(-c2ccccc2)c(C(C)=O)s1)c1ccccc1 (stereo not drawn),3.71%,–
O=C(COC(=O)CCCN1C(=O)c2cccc3cccc(c23)C1=O)NC1CCS(=O)(=O)C1 (stereo not drawn),1.69%,–
COc1ccccc1/C=C/c1nc(C#N)c(NC(C)c2ccccc2)o1 (stereo not drawn),-10.4%,–

SMILES,"activity change, negative = inhibition",Potency
CCc1ccc(C(=O)CC2(O)C(=O)N(CCc3ccccc3)c3ccc(Br)cc32)cc1 (stereo not drawn),-0.823%,–
Cc1ccc(C)c(NC(=O)C2CCCN(S(=O)(=O)c3cn(C)cn3)C2)c1 (stereo not drawn),-0.326%,–
COc1ccc(C(C)(C)C)cc1NC(=O)CCN1C(=O)C2CCCCC2C1=O (stereo not drawn),4.4%,–
CCN(CC)C(=O)CS(=O)CC(=O)Nc1cc(OCCOC)c(Cl)cc1Cl (stereo not drawn),0.36%,–
CCOc1ccc(NC(=O)c2c(NC(=O)Cc3ccccc3)sc3c2CCC(C)C3)cc1 (stereo not drawn),-16.8%,–
COc1ccc(N2CCN(C(=O)/C(C#N)=C/c3ccccc3)CC2)cc1,-14.4%,–
Cc1ccc(NC(=O)CN(C)C(=O)COC(=O)c2nccnc2N)cc1,3.32%,–
O=S(=O)(NCCCN1CCOCC1)c1ccc(F)c(Cl)c1,0.23%,–
COc1ccc(C(=O)NNS(=O)(=O)c2ccc(C)cc2)cc1,5.49%,–
COc1cccc(NC(=O)CN2CCN(c3nc(-c4cccc(OC)c4)cs3)CC2)c1,-18.5%,–
CC(=O)Oc1ccccc1C1=NN(C(C)=O)C(c2ccccc2)C1 (stereo not drawn),-0.0618%,–
COc1cc(OC)c(NC(=O)c2cnc(N3CCCC3)nc2C)cc1Cl,2.64%,–
O=C(Nc1ccccc1F)c1cc(S(=O)(=O)N2CCCCC2)cs1,6.84% [at 2.3 µM],–
Oc1cc(O)c2c(c1)OC(c1ccc(O)c(O)c1)C(O)C2 (stereo not drawn),5.83%,–
Cc1nc2ccccc2c(=O)n1NC(=O)c1ccc(Cl)c([N+](=O)[O-])c1,6.72%,–
Cc1c(NC(=O)c2cccnc2)c(=O)n(-c2ccccc2)n1C,0.783%,–
N#C/C(=C\c1cccc(F)c1)c1nc(-c2cc3c(ccc4ccccc43)oc2=O)cs1,-2.19%,–
O=C(OCC(=O)N1CCCC1)c1ccco1,4.45%,–
CCCCCc1ccc(-c2cn(Cc3ccc4ccccc4c3)nn2)cc1,1.7%,–
CC(CO)N1CCS(=O)(=O)CC1 (stereo not drawn),5.19%,–
COc1ccc(NC(=O)CSc2nc3ncccc3[nH]2)c(OC)c1,-0.297%,–
COc1ccc(/C=N/NC(=O)c2ccc(Cl)cc2)cc1COC(C)=O,-13.1%,–
COc1ccc2nc(SCC(=O)Nc3c(C)cc(C)cc3C)[nH]c2c1,6.49%,–
COC(=O)c1ccccc1NC(=O)c1ccc(COc2ccccc2Cl)o1,0.735%,–
O=C(CSc1cccc[n+]1[O-])c1ccc(-c2ccccc2)cc1,–,19 µM (active)
CC(=O)Nc1ccc(OC(=O)COc2ccc(Br)cc2)cc1,-1.37%,–

SMILES,"activity change, negative = inhibition",Potency
CC1=NN(C(=O)CCCc2ccccc2)C(O)(C(F)(F)F)C1 (stereo not drawn),4.59%,–
CCOc1ccc(-c2cc3nc(C4CCN(C(=O)OC(C)(C)C)CC4)c(C(=O)Nc4cccc(CC)c4)cn3n2)cc1,-9.38%,–
CCc1ccc(NC(=O)CN2C(=O)C(c3ccccc3)=NC23CCCCCC3)cc1,-7.02%,–
CSCCC(NS(=O)(=O)c1ccc2c(c1)oc(=O)n2C)C(=O)NC1CCCc2ccccc21 (stereo not drawn),5.78%,–
Cc1ccc(Cl)cc1NC(=O)Cc1ccc(-n2c(C)nc3cccnc32)cc1,-0.863%,–
COc1cc(/C=N/O)ccc1OCc1ccc([N+](=O)[O-])cc1,–,2.69 µM (active)
O=C(CSc1nccn1-c1ccc(F)cc1)Nc1cccc2ccccc12,-15.4%,–
Cc1cccc(C)c1NC(=O)CNC(=O)c1ccc2c(c1)OCCO2,-2.86%,–
Oc1oc(-c2ccccc2Br)nc1/C=N/c1ccccn1,–,7.57 µM (active)
COC(=O)[C@]1(C)N[C@H](c2ccc(-c3ccc(Cl)c(Cl)c3)cc2)[C@@H]2C(=O)N(C)C(=O)[C@@H]21,–,15.1 µM (active)
CC(C)C(C)NC(=O)COc1nc2ccccc2nc1N(C)C1CCCCC1 (stereo not drawn),0.505%,–
CC(=O)c1ccc(NC(=O)c2nc(-c3ccc(C)cc3)n3c2CCCCC3)cc1,-5.49%,–
O=C(CSc1ccccc1)Nc1nnc(/C=C/c2ccccc2)s1,-1.44%,–
CCN(CC)CCNC(=O)c1ccc(NS(=O)(=O)c2ccc3c(c2)OCCO3)cc1,5.41%,–
Cc1cccc(NC(=O)Cn2c(=O)n(CCC(C)C)c(=O)c3cccnc32)c1,-4.8%,–
FC(F)(F)C1CCCN(c2nsc3ccccc23)C1 (stereo not drawn),–,9.53 µM (active)
Cc1cccc(OCC(=O)NCC(=O)N/N=C/c2ccc(N(C)C)cc2)c1,-2.61%,–
Cc1ccc2c(c1)c1c(c(=O)n(-c3ccccc3)c(=O)n1CC(=O)c1ccc(Cl)cc1)n2C,-3.33%,–
Cc1ccc(CNC(=O)COc2ccc3c(c2)CCC3)cc1,3.72%,–
CC1CCCN(c2ccc(C(=O)NCCc3ccccc3)cn2)C1 (stereo not drawn),–,7.57 µM (active)
Cc1cccc(NC(=O)Nc2ccc(OCc3ccccc3)cc2)n1,-1.92%,–
Cc1ccoc1C(=O)Nc1cccc(Oc2ccccc2)c1,–,6.75 µM (active)
COc1ccc(-c2nnc(SCC(=O)Nc3ccc(C(C)C)cc3)nc2-c2ccc(OC)c(OC)c2)cc1OC,4.68%,–
O=C(CN1C(=O)C2C3C=CC(C3)C2C1=O)Nc1nc(-c2ccccn2)cs1 (stereo not drawn),-3.95%,–
COc1ccc(Nc2ncnc3sc(C)cc23)cc1,–,16.9 µM (active)
COc1ccccc1CNC(=O)CCn1c(=O)c2ccccc2n(CC(=O)Nc2cccc(Cl)c2)c1=O,-0.523%,–

SMILES,"activity change, negative = inhibition",Potency
Cc1ccc(/C(N)=N/OC(=O)COc2ccc(Cl)c(C)c2)cc1,1.16%,–
CCCn1c2ccccc2c2cnn(CC(=O)NCCCOC(C)C)c(=O)c21,-5.29%,–
COc1cc(Br)cc2cc(S(=O)(=O)c3ccccc3)c(=O)oc12,-12.4%,–
Cc1cccc(NC(=O)C2CCN(S(=O)(=O)c3c(C)noc3/C=C/c3ccco3)CC2)c1,-0.915%,–
CC(=O)c1sc(N2C(=O)c3oc4ccccc4c(=O)c3C2c2ccc(C)cc2)nc1C (stereo not drawn),4.04%,–
COc1cc(NC(=O)c2nn(-c3ccc(C)cc3)c(=O)c3c2c2ccccc2n3C)cc(OC)c1OC,1.45%,–
NC(=O)NCCCC(=O)O,0.395%,–
CCC(C)NC(=O)CCCc1ccccc1 (stereo not drawn),-14.1%,–
Fc1ccc(-c2nc(Nc3cccc(Cl)c3)nc3c2COc2ccccc2-3)cc1,-14.4%,–
Cc1ccc(-c2nn(-c3ccccc3)cc2/C=N/NC(=O)c2ccc3c(c2)OCO3)cc1,–,4.26 µM (active)
Oc1ccc2ccccc2c1C=Nc1ccccc1,–,16.9 µM (active)
COc1ccc(NC(=O)N2CCCC2C(=O)NCc2ccccc2Cl)cc1 (stereo not drawn),-4.96%,–
COc1cc(OC)cc(-c2nc3nc(C)c(CCC(=O)Nc4ccc(C)cc4)c(C)n3n2)c1,0.756%,–
CCc1ccccc1NC1c2ccccc2C(=O)N1c1cccnc1 (stereo not drawn),-0.0554%,–
CC1CCCN(S(=O)(=O)c2ccc3[nH]c(=O)cc(C(=O)NCCc4ccc(Cl)cc4)c3c2)C1 (stereo not drawn),0.984%,–
O=C(/C=C/c1ccc(Cl)c([N+](=O)[O-])c1)c1cccnc1,6.73%,–
Cc1cccc(-n2cnc(C(=O)NNC(=S)Nc3ccccc3)c2)n1,-17.5%,–
CC1CCN(C(=O)COC(=O)c2cc(=O)[nH]c3ccccc23)CC1,–,10.7 µM (active)
COc1ccc(Cn2ccn(CC(=O)Nc3cc(C)ccc3C)c(=O)c2=O)cc1,0.418%,–
Cc1cc(OC(C)C(=O)Nc2ccc(S(=O)(=O)Nc3onc(C)c3C)cc2)cc(C)c1Cl (stereo not drawn),-0.156%,–
CCNCCC(=O)N1c2ccccc2Sc2ccc(NC(=O)OCC)cc21,2.62%,–
O=C(NC(Cc1c[nH]c2ccccc12)C(=O)N/N=C/c1ccc(Br)cc1)c1cccs1 (stereo not drawn),3.94%,–
CS/C(=C\C(=O)c1ccco1)Nc1ccccc1Cl,–,3.79 µM (active)
COC(=O)c1cnn(-c2ccc(C(=O)Nc3ccc(OC(F)(F)F)cc3)cc2)c1N,2.78%,–
CCCOc1cccc(C(=O)Nc2ccccc2C(=O)N2CCN(C)CC2)c1,-1.36%,–
